Sampled rows, rich in hits. Any-hit rate of the full collection: about 6.8%.
Pf Dd2 growth = inhibitors of Plasmodium falciparum Dd2 growth. AID 1159554. activity change, % at 10 µM. 94,000 compounds, 2.3% hits. P. falciparum Dd2 growth, SYBR Green, 72 h; hits give low values; in the data active = activity change below about -80%; inconclusive = no clear call, values can overlap the other calls
C diff HTS = blocks growth of Clostridium difficile | Clostridium difficile clinical isolate growth, OD600, 24 h; hits give low values | 86,000 compounds, 0.25% hits | AID 1259249 | growth activity, negative = inhibition, % at 16 µg/mL (by protocol);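 active = mean growth activity at or below -80% and every replicate also at or below -80%; inconclusive = mean at or below -80% but some replicate above -80%; inactive = mean growth activity above -80%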;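 note: 0% = DMSO wells and -100% = levofloxacin 16 µg/mL wells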
T cruzi growth-1 = blocks T. cruzi growth in NIH3T3 culture | AID 624255 | 77,000 compounds, 5.9% hits | inhibition, % at 8.34 µM | T. cruzi beta-gal in NIH3T3, GalScreen luminescence, 90 h;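 active = mean inhibition above about 93%, with at least 55% of replicates each passing it, limit read from the data, passing the limit was not always enough; inconclusive = only one of those two conditions holds; inactive = neither condition holds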
T cruzi growth-2 = inhibitors of T. cruzi proliferation. shares compounds with T cruzi growth-1. T. cruzi beta-gal in NIH3T3, GalScreen luminescence, 90 h. inhibition, % at 8.35 µM. 5,600 compounds, 72% hits. AID 651739;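 active = mean replicate inhibition above about 95% and at least 55% of replicates individually reaching it, limit read from the data; inconclusive = only one of the two criteria is met; inactive = neither criterion is met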
T cruzi growth-3 = inhibitors of T. cruzi proliferation | shares compounds with T cruzi growth-1 | T. cruzi beta-gal in NIH3T3, GalScreen luminescence, 90 h | inhibition, % at 2.09 µM | 5,600 compounds, 21% hits;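 active = mean inhibition above about 95%, with at least 55% of replicates also reaching it, limit read from the data; inconclusive = meets just one of the two conditions; inactive = meets neither condition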;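 note: plate controls were neutral control median for no effect and positive control median for full effect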
3T3 cytotox = kills mouse NIH/3T3 fibroblasts | NIH/3T3 viability, CellTiter-Glo ATP luminescence, 90 h | cytotoxicity (signal decrease), % at 8.35 µM | shares compounds with T cruzi growth-1 | 5,600 compounds, 14% hits;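 active = mean signal decrease across replicates above about 35% based on untreated-well scatter, with enough replicates individually passing, limit read from the data; inconclusive = no rule stated though some were filed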;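 note: 0% = median of neutral control wells and 100% = median of positive control wells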
3T3 cytotox 2 = cytotoxicity in mouse NIH/3T3 fibroblasts | 5,600 compounds, 56% hits | inhibition, % at 24.9 µM | shares compounds with T cruzi growth-1 | NIH/3T3 viability, CellTiter-Glo ATP luminescence, 90 h;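 active = mean loss of cell viability signal at or above a set limit, and enough replicates individually reaching it; inconclusive = meets only the mean limit or only the replicate share; inactive = meets neither condition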;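 note: 0% = median of neutral control wells and 100% = median of positive control wells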
An asterisk follows results filed as active; ? = inconclusive; / = no result given.

SMILES	Pf Dd2 growth	C diff HTS	T cruzi growth-1	T cruzi growth-2	T cruzi growth-3	3T3 cytotox	3T3 cytotox 2
COc1ccc(S(=O)(=O)N2CCCCN3[C@H](CO)[C@H](c4ccc(C#CCC(C)C)cc4)[C@@H]3C2)cc1	-18	9	?	87	?	41*	67*
C[C@H](CO)N1C[C@H](C)[C@@H](CN(C)Cc2ccc(F)cc2)Oc2ncc(-c3cccc(C#N)c3)cc2C1=O	-42	1	-51	/	/	/	/
COc1ccc(CN2C[C@H](C)[C@@H](OC)CN(C)C(=O)c3cc(NC(=O)C4CC4)ccc3OC[C@@H]2C)cc1	-21	/	12	/	/	/	/
O=C(Nc1cc(F)ccc1F)N1CCCCN2[C@H](CO)[C@H](c3ccc(-c4cccnc4)cc3)[C@H]2C1	-45	1	104*	101*	59	-25	?
C[C@H]1CCCCO[C@@H](CN(C)S(C)(=O)=O)[C@@H](C)CN([C@@H](C)CO)C(=O)c2cc(N(C)C)ccc2O1	36	-3	47	/	/	/	/
CCCC(=O)N1CC2(CCN(C(=O)CC3CC3)CC2)c2c(n(C)c3cc(OC)ccc23)[C@@H]1CO	-70	-3	/	/	/	/	/
COc1cccc(-c2ccc3c(c2)O[C@@H](CN(C)C(=O)C2CC2)[C@@H](C)CN([C@@H](C)CO)S3(=O)=O)c1	-21	/	105*	79	61	16	45*
N#C[C@H]1[C@@H](c2ccccc2)[C@H](CO)N1S(=O)(=O)c1cccc(F)c1	0	5	-11	/	/	/	/
CC(C)CC#Cc1ccc2c(c1)O[C@@H](CN(C)C(=O)C1CCCCC1)[C@H](C)CN([C@@H](C)CO)S2(=O)=O	-75	0	122*	104*	104*	19	105*
CCC(=O)N1CCCCN2[C@H](CO)[C@H](c3ccc(C#CCOC)cc3)[C@H]2C1	-14	-2	64	/	/	/	/
CN(C)CC(=O)N1CCCCN2[C@@H](CO)[C@@H](c3ccc(-c4ccccc4)cc3)[C@@H]2C1	-10	0	82	/	/	/	/
N#C[C@H]1[C@@H](c2ccc(C#CC3CC3)cc2)[C@H](CO)N1C(=O)c1cccc(F)c1	-61	12	94	/	/	/	/
O=C(C[C@H]1CC[C@H]2[C@@H](COC[C@H](O)CN2Cc2ccc3c(c2)OCO3)O1)Nc1ccc(-c2ccccc2)cc1	-7	58	104*	98*	52	27	57*
N#C[C@H]1[C@@H](c2ccc(C#CC3CCCCC3)cc2)[C@H](CO)N1C(=O)Cc1ccccn1	-34	17	100*	101*	104*	-33	81*
C/C=C/c1ccc2c(c1)O[C@@H](CN(C)C(=O)C1CC1)[C@@H](C)CN([C@H](C)CO)S2(=O)=O	0	-5	-137	/	/	/	/
C[C@H](O)C#Cc1ccc2c(c1)O[C@@H](CN(C)CC1CC1)[C@@H](C)CN([C@@H](C)CO)S2(=O)=O	11	-5	-89	/	/	/	/
COc1ccccc1-c1ccc2c(c1)[C@@H]1[C@@H](CCN1S(=O)(=O)c1ccccc1OC)[C@H](CO)N2	-58	40	26	/	/	/	/
CN(C)CCCNC(=O)C[C@@H]1C=C[C@@H](NC(=O)c2ccccc2F)[C@H](CO)O1	18	/	6	/	/	/	/
COc1ccccc1C#Cc1ccc([C@H]2[C@H](C#N)N(C(=O)C3CCCC3)[C@H]2CO)cc1	-65	-15	/	/	/	/	/
O=C(C[C@@H]1CC[C@H]2[C@@H](COC[C@H](O)CN2Cc2ccc3c(c2)OCO3)O1)Nc1ccccc1	-14	/	41	/	/	/	/
C[C@@H]1CCCCO[C@H](CN(C)C(=O)NC2CCCCC2)[C@H](C)CN([C@@H](C)CO)C(=O)c2cc(NC(=O)Nc3cccc4ccccc34)ccc2O1	0	-12	108*	106*	77	-28	-2
CO[C@H]1CN(C)C(=O)c2ccc(NS(=O)(=O)c3cccc(C)c3)cc2OC[C@H](C)NC[C@H]1C	28	0	-31	/	/	/	/
CNC[C@@H]1OCCCC[C@@H](C)Oc2ccc(NC(=O)Nc3ccc(C(F)(F)F)cc3)cc2C(=O)N([C@@H](C)CO)C[C@@H]1C	3	9	9	/	/	/	/
Cc1noc(C)c1NC(=O)Nc1ccc2c(c1)C(=O)N([C@@H](C)CO)C[C@H](C)[C@H](CN(C)C)OCCCC[C@@H](C)O2	17	0	51	/	/	/	/
C[C@@H]1CN([C@H](C)CO)S(=O)(=O)c2ccc(C3=CCCC3)cc2O[C@@H]1CN(C)CC1CC1	-31	9	63	/	/	/	/
SMILES	Pf Dd2 growth	C diff HTS	T cruzi growth-1	T cruzi growth-2	T cruzi growth-3	3T3 cytotox	3T3 cytotox 2
N#C[C@H]1[C@H](c2ccc(C#CCC3CCCC3)cc2)[C@@H](CO)N1C(=O)c1ccccn1	-39	-4	97*	95*	111*	21	104*
C/C=C/c1ccc([C@H]2[C@@H](CO)N(CC3CC3)[C@H]2CNS(C)(=O)=O)cc1	-12	-5	27	/	/	/	/
CCCN1C[C@@H](C)[C@H](OC)CN(C)C(=O)c2ccc(NC(=O)c3ccccc3)cc2OC[C@@H]1C	-29	/	30	/	/	/	/
CC(C)C#Cc1ccc([C@@H]2[C@@H](C#N)N(C(=O)c3ccccn3)[C@H]2CO)cc1	-39	-9	95	/	/	/	/
CCCC#Cc1ccc2c(c1)O[C@H](CN(C)C(=O)NCCC)[C@H](C)CN([C@H](C)CO)S2(=O)=O	-23	6	-42	/	/	/	/
C[C@H](CO)N1C[C@H](C)[C@@H](CN(C)Cc2ccc(-c3ccccc3)cc2)Oc2ccc(NC(=O)Nc3cccc4ccccc34)cc2C1=O	-16	17	102*	106*	72	9	28
CCCC#Cc1cnc2c(c1)C(=O)N([C@H](C)CO)C[C@H](C)[C@@H](CN(C)Cc1ccccc1F)O2	-31	/	86	/	/	/	/
CC(=O)N1CCCCN2[C@H](C1)[C@H](c1ccc(-c3ccc(C)cc3)cc1)[C@@H]2CO	10	-1	100*	106*	41	15	29*
